Source: PubChem
This is a sample that favours compounds with a hit; in the whole collection about 3.1% have one here.
Calb FLC – C. albicans growth modulation with fluconazole | growth inhibition, % (test concentration not listed) | C. albicans CaCi-2 (fluconazole-resistant clinical isolate) + fluconazole, Alamar Blue growth, 48 h | 300,000 compounds, 0.57% hits;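 active means growth inhibition above about 58% in most replicates, limit read from the data, passing the limit was not always enough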;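 further: all wells also contain fluconazole at 8 µg/ml as a sub-toxic cotreatment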
ATG4B inh – blocks human ATG4B protease cleavage of LC3 substrate; Q9Y4P1; ATG4B cleavage of LC3-PLA2, NBD-HPC fluorescence, 1 h; inhibition, % at 8.33 µM; 340,000 compounds, 0.51% hits; AID 504462; in the data active means inhibition above about 40%
Target sequence (Q9Y4P1 whole entry, looked up): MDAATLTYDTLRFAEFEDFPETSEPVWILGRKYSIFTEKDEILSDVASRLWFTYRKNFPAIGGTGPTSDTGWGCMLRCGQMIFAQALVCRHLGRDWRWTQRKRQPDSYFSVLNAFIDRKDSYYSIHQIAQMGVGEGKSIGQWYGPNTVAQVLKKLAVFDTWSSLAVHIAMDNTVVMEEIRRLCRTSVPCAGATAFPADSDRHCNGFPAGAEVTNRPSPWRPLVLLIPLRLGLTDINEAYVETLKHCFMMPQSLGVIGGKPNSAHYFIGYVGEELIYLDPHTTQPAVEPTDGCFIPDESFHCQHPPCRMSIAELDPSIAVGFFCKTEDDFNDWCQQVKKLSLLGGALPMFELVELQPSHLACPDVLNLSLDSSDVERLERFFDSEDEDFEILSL
SUMO Mot1 rescue – blocks SUMOylation pathway, rescuing yeast Mot1-301 growth. S. cerevisiae Mot1-301 growth rescue, ATP luminescence, 38.5C; percent above DMSO median, 100 means doubled. growth rescue, % at 18.8 µM. 320,000 compounds, 1% hits;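 active means every valid replicate shows activation above 250% relative to neutral control wells; inactive means the rest, any valid replicate at or below 250%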
FAS-TE inh – FAS thioesterase (human) inhibition; P49327; recombinant FAS-TE, OMFH fluorogenic substrate, fluorescence endpoint; inhibition, % at 15 µM; 360,000 compounds, 0.67% hits; AID 602261;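 active means compounds whose normalised, plate-corrected inhibition of enzyme fluorescence in the single-dose primary screen is 50% or more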
NadD block – inhibitors of Staphylococcus aureus NadD; 360,000 compounds, 0.78% hits; purified NadD enzyme, colorimetric absorbance read-out; inhibition, % at 20 µM; in the data active means inhibition above about 26%
Yeast Mot1 SUMO – yeast SUMO pathway inhibition in dose response; 2,300 tested, under 10 active; AID 493004; shares compounds with SUMO Mot1 rescue; S. cerevisiae Mot1-301 galactose growth, ATP luminescence, 24 h; -100 = growth of slx-deleted rescue strain; growth activity, percent, % at 42 µM;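 active means Signal drops as the depositor expects, and the fitted half-maximal dose is no more than ten times the top valid tested dose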;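 further: more negative values mean stronger growth rescue toward the control strain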
Numbers stand for hits; i = inactive; nt = no result shown; + = active, no number.

SMILES	Calb FLC	ATG4B inh	SUMO Mot1 rescue	FAS-TE inh	NadD block	Yeast Mot1 SUMO
Clc1ccccc1/C=N/NC1=Nc2cccc3cccc1c23	i	i	i	i	i	nt
CCC(C)NC(=S)Nc1ccccc1 (configuration not stated)	i	i	nt	i	i	nt
Cc1cc(N2CCN(c3ccccc3)CC2)n2ncnc2n1	i	i	i	i	i	nt
Cc1ccc(NC(=O)CN(C)S(=O)(=O)c2ccc3c(c2)n(C)c(=O)c(=O)n3C)cc1	i	i	i	i	i	nt
Cc1c(C(=O)NC(C)c2ccc(-n3ccnc3)cc2)cccc1[N+](=O)[O-] (configuration not stated)	i	i	407	i	i	i
O=S(=O)(O)c1ccc(N=NNc2ccc(Br)cc2)cc1	i	i	539	i	i	i
COc1ccc(N=C2SC(C(=O)O)CC(=O)N2Cc2ccc(OC)c(OC)c2)cc1 (configuration not stated)	i	i	529.1	i	i	i
O=C(N[C@@H](Cc1ccccc1)c1nc2ccccc2[nH]1)c1cc([N+](=O)[O-])ccc1Cl	i	i	i	i	i	nt
COc1cccc(C(NC(C)=O)c2nc(-c3ccc(OC)nc3)cs2)c1 (configuration not stated)	nt	nt	nt	i	i	nt
CN(CC(=O)Nc1cccc(F)c1)CC(=O)Nc1cccc(S(N)(=O)=O)c1	i	i	739.6	i	i	i
Cc1cc2nc(C(C)(C)C)c(Cc3ccccc3)n2c(C)c1Br	nt	nt	nt	i	i	nt
Cn1c(SCC(=O)N2CCc3ccccc3C2)nnc1-c1cccs1	i	i	i	i	i	nt
CN(c1ccccc1)c1ccc(/C=C/[N+](=O)[O-])cc1	i	i	803.8	i	i	i
N#Cc1c(-c2ccco2)cc(-c2cccnc2)nc1N	i	i	675	i	i	i
Cc1ccc(CN2C(=O)c3ccccc3NC2c2ccccn2)cc1 (configuration not stated)	i	i	i	i	i	nt
C/C(=N\NC(=O)Cc1csc(N2CCOCC2)n1)c1ccccc1	i	i	476	i	i	i
CCC(c1nnnn1Cc1ccco1)N(CCc1ccccc1)Cc1cc2cc(C)ccc2[nH]c1=O (configuration not stated)	i	i	i	i	i	nt
CCC(C)NC(=O)Cc1c(C)c2cc3c(cc2oc1=O)OC(C)(C)CC3 (configuration not stated)	i	i	i	i	i	nt
Cc1ccc(CSc2nnc(-c3ccncc3)o2)c(C)c1	i	i	i	i	i	nt
CCCCCC(=O)NNC(=S)NC(=O)c1ccccc1[N+](=O)[O-]	i	i	i	i	i	nt
CCCCn1c(N)c(N(CC(C)C)C(=O)CSc2ccccc2C)c(=O)[nH]c1=O	i	i	i	i	i	nt
O=C(OCCCN=C1NS(=O)(=O)c2ccccc21)c1cccs1	i	i	579	i	i	i
Cc1ccc2nc(NC(=O)CNS(=O)(=O)c3ccc(Br)s3)sc2c1	i	i	519.7	i	i	i
O=C(N=Nc1c(O)[nH]c2ccccc12)c1cccc(S(=O)(=O)Nc2ccccc2Cl)c1	i	i	i	i	i	nt
NC1=NC(=Nc2ccc(S(N)(=O)=O)cc2)c2ccccc21	i	i	419	i	i	i
SMILES	Calb FLC	ATG4B inh	SUMO Mot1 rescue	FAS-TE inh	NadD block	Yeast Mot1 SUMO
N=c1c(C(=O)NCc2ccco2)cc2c(=O)n3ccccc3nc2n1CCc1ccccc1	i	i	i	i	i	nt
O=C1NC[C@H](Cc2ccccc2)N(C[C@H]2CCCN2C[C@H](Cc2ccccc2)N2C[C@H](Cc3ccc(O)cc3)N(CCc3ccccc3)C(=O)C2=O)C1=O	nt	nt	nt	i	i	nt
COc1ccc(C2=NN(C(=O)CSc3ncccn3)C(c3ccc(OC)cc3)C2)cc1 (configuration not stated)	i	i	i	i	i	nt
COc1cc(/C=N/NC(=O)c2cccc([N+](=O)[O-])c2)ccc1O	i	i	+	i	i	i
Cc1ccc(NC(=S)NC(CO)C(O)c2ccc([N+](=O)[O-])cc2)cc1 (configuration not stated)	i	i	i	i	i	nt
CCc1ccc(C)c(OC(=O)c2cncc(Br)c2)c1	i	i	i	i	i	nt
COc1cc(/C=C2\NC(=S)N(C)C2=O)ccc1OCc1cccc(F)c1	i	i	562.9	i	i	i
Cc1c(C(=O)N2CCCC2)c(S(=O)(=O)Nc2cccc(Br)c2)c(C)n1C	i	i	709	i	i	i
O=C(NCc1ccccc1Cl)c1ccc2c(c1)OCO2	i	i	650	i	i	i
COc1cc(/C=N/n2c(C3CCCCC3)n[nH]c2=S)cc(OC)c1O	i	i	400.4	i	i	i
CCN(C(=O)Cn1nc(C)c([N+](=O)[O-])c1C)c1c(N)n(Cc2ccccc2)c(=O)[nH]c1=O	i	i	376	i	i	i
CCOc1ccccc1N(CC(=O)Nc1ccccc1C(=O)O)S(C)(=O)=O	i	i	i	i	i	nt
Oc1c(Br)cc(Br)cc1C=Nc1ccc2c(c1)OCCO2	i	i	nt	i	i	nt
O=C(CSc1nnc(-c2ccccc2Cl)o1)Oc1ccc(Br)cc1	i	i	500.7	i	i	i
O=C(Nc1ccc(N2CCOCC2)c(S(=O)(=O)Nc2ccccc2Cl)c1)c1ccccc1	nt	i	i	i	i	nt
N#C/C(=C\c1ccc(N2CCOCC2)c([N+](=O)[O-])c1)c1nc2ccccc2[nH]1	i	i	i	i	i	nt
Cc1ccc(Oc2ccc(OCC(=O)Nc3ccncc3)cc2)cc1	nt	nt	378	i	i	i
Cc1ccc(C)c(CN2CCCN(Cc3cc(C)ccc3C)S2(=O)=O)c1	i	i	i	i	i	nt
CN(CC(=O)Nc1cccc(F)c1)CC(=O)Nc1cccc(S(=O)(=O)N2CCCCCC2)c1	i	i	i	i	i	nt
O=S(=O)(c1cccc(-c2csc(-c3cccnc3)n2)c1)N1CCCCC1	i	i	i	i	i	nt
COc1ccc(C(=O)c2c(C)c3cc(C)ccc3n2CC(O)CN2CCOCC2)cc1 (configuration not stated)	i	i	924.2	i	i	i
COc1c(C)cc(S(=O)(=O)NC2CC(C)(C)NC(C)(C)C2)c(C)c1C	i	i	687.4	i	i	i
Brc1cc2c(cc1C1Nc3ccccc3C3C=CCC31)OCO2 (configuration not stated)	i	i	i	i	i	nt
O=C(CSc1nc(-c2ccccc2)nc2c1Cc1ccccc1O2)Nc1ccccc1	i	nt	i	nt	nt	nt
CCOc1ccc(CNC(=S)NCc2ccc(OCC)cc2)cc1	i	i	i	i	i	nt
COc1ccc(NC(=S)Nc2ccccc2OC)c(OC)c1	i	i	475.7	i	i	i
Cc1ccc(C)c(NC(=O)COC(=O)c2ccc3c(c2)OCO3)c1	i	i	975.0	i	i	i
CCCSc1nc(=O)n2cccc(C)c2n1	i	i	626	i	i	i
